Laboratory results taken from PubChem BioAssay.

Molecular target: Voltage-gated potassium channel subunit beta-2 (Rattus norvegicus) (UniProt P62483)
Assay: KvBeta enzyme negative modulators, primary screen, biochemical, NADPH fluorescence (AID 622);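 further: slope of raw intensity against log time taken from 70 to 1610 s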
Settings: recombinant KvBeta, 4-cyanobenzaldehyde reduction, at 10 µM, hits give high values;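 active means fluorescence slope higher than the sample average by over 3 SD (cut at about -0.22 in these data, passing the limit was not always enough); inactive means the rest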

Voltage-gated potassium channel subunit beta-2 (Rattus norvegicus), sequence (P62483 whole entry, looked up): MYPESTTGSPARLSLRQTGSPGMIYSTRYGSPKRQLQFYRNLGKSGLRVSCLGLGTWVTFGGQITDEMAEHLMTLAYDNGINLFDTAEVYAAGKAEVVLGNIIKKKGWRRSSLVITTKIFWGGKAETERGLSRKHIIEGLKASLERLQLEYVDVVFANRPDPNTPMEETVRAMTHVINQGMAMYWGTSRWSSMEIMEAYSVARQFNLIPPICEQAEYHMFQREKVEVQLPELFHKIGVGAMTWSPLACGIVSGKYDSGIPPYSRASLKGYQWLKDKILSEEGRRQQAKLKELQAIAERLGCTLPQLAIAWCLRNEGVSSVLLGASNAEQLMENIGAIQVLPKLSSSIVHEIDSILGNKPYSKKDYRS

Fluorescence slope, inactive:
CCOc1ccccc1-n1nnnc1SCC(=O)Nc1cc2oc3ccccc3c2cc1OC -0.568
COc1ccccc1C1/C(=C(/O)c2ccccc2)C(=O)C(=O)N1CC(C)C (stereo unspecified) -0.629
CCn1c(-c2cc(Br)ccc2O)n[nH]c1=S -0.59
Cc1cc(C(=O)Nc2sc3c(c2C#N)CCCCC3)cs1 -0.581
Cc1ccc(N2C(N)=NC(N)=NC23CCCC3)c(C)c1 -0.635
O=C1C2C3C=CC(C3)C2C(=O)N1Cc1ccccc1 (stereo unspecified) -0.618
CCCN(CCC)C(=O)C1CCN(c2cc(C)nc3c(-c4ccc(OC)c(OC)c4)c(C)nn23)CC1 -0.492
Cc1c[nH]c2cccc(OCC(O)CNC(C)(C)C)c12 (stereo unspecified) -0.454
O=C(NCCN1CCOCC1)c1ccc2c(c1)N(Cc1ccccc1F)C(=O)CS2 -0.456
O=C(NCc1ccc2c(c1)OCO2)c1ccc(NS(=O)(=O)c2ccc3c(c2)OCCO3)cc1 -0.615
CC(C)(C#N)Nn1cnnc1 -0.237
CC1=NC(Nc2nc(C)c3ccccc3n2)=NC(C)(C)C1 -0.462
O=C(CSCc1cccc(F)c1)N1CCN(c2ccccc2)CC1 -0.398
CC(=O)N1CCN(c2ccc(NC(=O)c3ccc(C(C)(C)C)cc3)cc2)CC1 -0.494
CC1(C)OC(=O)N(c2cccnc2)C1(C)O (stereo unspecified) -0.401
Cc1cc(=O)oc2cc(OCC(=O)OCC(=O)N3CCc4ccccc43)ccc12 -0.331
